Test results reported in PubChem BioAssay (NCI).
About 83,000 compounds went through this panel and 20% of them were active in at least one assay; those are over-represented in the sample as a whole.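 Compound tested at a single concentration for 48 hours in 96-well plates; a percent growth value below 10 was scored as active.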 Values without a mark were called inactive. Active and inactive are the calls of the source.

Columns and labels:
Test in all cases: NCI-60 one-dose screen, 48 h (100 = growth as untreated, 0 = no growth, -100 = all killed)
Settings in all cases: 10 µM unless noted
RPMI-8226 leukemia = test system: RPMI-8226 leukemia
OVCAR-8 ovarian = test system: OVCAR-8 ovarian
OVCAR-5 ovarian = test system: OVCAR-5 ovarian
OVCAR-4 ovarian = test system: OVCAR-4 ovarian
SK-OV-3 ovarian = test system: SK-OV-3 ovarian
IGROV1 ovarian = test system: IGROV1 ovarian
OVCAR-3 ovarian = test system: OVCAR-3 ovarian
HS 578T breast = test system: HS 578T breast
NCI/ADR-RES ovarian = test system: NCI/ADR-RES ovarian

Row | SMILES | growth (RPMI-8226 leukemia) | growth (OVCAR-8 ovarian) | growth (OVCAR-5 ovarian) [%] | growth (OVCAR-4 ovarian) | growth (SK-OV-3 ovarian) | growth (IGROV1 ovarian) | growth (OVCAR-3 ovarian) | growth (HS 578T breast) | growth (NCI/ADR-RES ovarian)
1 | O=C(C1=Cc2cc3ccccc3n2Cc2cnnn21)c1ccc(F)cc1 | 92.4% | 99.4% | 115 | 95% | 94.6% | 90% | 104% | 90.8% | 101%
2 | CS(=O)(=O)Nc1cc(-c2ccc3ncnc(Nc4ccc(F)c(Cl)c4)c3c2)ccc1Cl | 37.4% | 52% | 53.9 | 52.5% | 17.7% | -3.25% (active) | 36.3% | 18.9% | 41.6%
3 | O=S(=O)(Nc1cc(F)cc(F)c1)c1ccc(-c2cnc(C3CC3)o2)cc1 | 26.5% | 49.6% | 71 | 67.8% | 60.2% | 34.3% | 2.74% (active) | 14.4% | 26.4%
4 | COCC(=O)Oc1cc(-c2ccc(C)cc2C)c(OC(=O)COC)c(-c2ccc(C)cc2C)c1 | 34.2% | 59.5% | 38.1 | 50.5% | 66.2% | 50.1% | 51.9% | 55% | 68.2%
5 | NS(=O)(=O)c1ccc(C(=O)N=Nc2c(O)[nH]c3ccc(Cl)cc23)cc1 | 98.5% | 95% | 110 | 99.7% | 108% | 98.1% | 113% | 99.5% | 102%
6 | CC(=O)c1c(Nc2cccc(F)c2)[nH]c2c(Cl)cc(Cl)c(Cl)c2c1=O | -8.11% (active) | 7.74% (active) | 15.3 | 13.5% | 1.25% (active) | 17.9% | 14.8% | 4.68% (active) | 3.89% (active)
7 | COc1cc(/C=N/NC(=O)c2ccc(-n3cc(-c4ccccc4)nn3)cc2)cc(OC)c1OC | 24% | 49% | 105 | 45.8% | 73.7% | 57% | 93% | 53.1% | 80.8%
8 | CNCCCNc1nc2ccccc2c2c(=O)c3cc(Cl)ccc3sc12 | -25.3% (active) | 24.5% | 47.1 | 63.6% | 84.4% | 33.2% | 9.78% (active) | 59.9% | 44.3%
9 | N#Cc1c(-c2ccccc2)cc(-c2ccccc2)n(CCCCC(=O)NO)c1=O | 0.83% (active) | 15.6% | 13.6 | 34% | 42.1% | 20% | 20.5% | 27.4% | -16.2% (active)
10 | C=C(C)[C@@H]1CC[C@]2(C)[C@H](C=CC3=C4C[C@@](C)(CO)CC[C@]4(C)CC[C@]32C)[C@@]1(C)CCCN | -33.3% (active) | -38.7% (active) | 19.1 | -55.4% (active) | 8.02% (active) |  | -58.8% (active) | -51.2% (active) | -40.7% (active)
11 | O=C(Nc1nc(Cl)nc(Nc2ccc(N3CCOCC3=O)cc2)n1)c1ccc(Cl)s1 | 90.3% | 87.6% | 99 | 102% | 99% | 72.6% | 102% | 89.8% | 99%
12 | Ic1ccc(Nc2nc3nonc3nc2Nc2ccc(I)cc2)cc1 | -36.6% (active) | 6.55% (active) | 34 | 19.3% | -19.9% (active) | 28.5% | 9.01% (active) | 19.2% | 3.09% (active)
13 | COc1ccc(C2C3=C(COC3=O)N(CCO)c3cc4c(cc32)OCO4)cc1OC (stereo unspecified) | 88.8% | 102% | 94.7 | 88.1% | 84.1% | 60.9% | 43% | 92.4% | 94.7%
14 | Cc1c(O)cc(-c2cnc(N/N=C/c3ccccc3)s2)c(O)c1C | 51.5% | 84.4% | 110 | 63.5% | 102% | 83.8% | 95.5% | 91.2% | 93.6%
15 | CC(C)Cc1nc(Nc2ccccc2)[nH]c(=O)c1C#N | 25.1% | 64.4% | 84.9 | 36.8% | 60% | 71.4% | 30.8% | 36.2% | 62.9%
16 | Nc1nc(N(Cc2ccccc2)c2ccccc2)c2cn[nH]c2n1 | 58.5% | 80.3% | 100 | 78.6% | 95.6% | 80.7% | 76.7% | 58.2% | 59.9%
17 | COc1cc(Cc2cc(-c3ccccc3)nn(Cc3ccccc3)c2=O)cc(OC)c1OC | 24.8% | 31.9% | 69.7 | 35.3% | 82.3% | 53.1% | 46.9% | 74.9% | 30.5%
18 | Cc1ccc(Cc2cnc(NC(=O)/C=C/c3ccc(C)o3)s2)cc1 | 26.8% | 62% | 60.3 | 73.4% | 42.9% | 42.2% | -8.25% (active) | 30.7% | 33.9%
